The text below walks through data of the supplement of paper PMC4380459.

The structures appear in SMILES notation.

This assay relates to tubulin (bovine brain). Briefly: tubulin polymerization end-point dOD, fold change relative to DMSO vehicle; higher = more polymerization (stabilization). To be noted: 50 µM; 60 min; 37 °C. How it is done: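 In-vitro tubulin polymerization assay (Cytoskeleton HTS kit) with 4 mg/ml bovine brain tubulin in G-PEM buffer and compound at 50 uM (0.5% DMSO). Turbidity was read at 340 nm every minute for 1 h at 37 C. The end-point change in OD (dOD) was converted to % fold change relative to the DMSO vehicle (0%), and runs were scaled using DMSO and Taxol controls. The paper calls >20% an effect, 20-40% weak and >40% strong; positive values mean stabilization, negative values destabilization. Scale: negative = destabilization.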
`O=C(Nc1ncc(Cc2ccc(Cl)cc2)s1)c1cnccn1`: the “tubulin polymerization end-point dOD” value was -97.6%.

On to `COc1ccc(CNc2c(-c3ccc(O)cc3O)nc3cnccn23)cc1`, for which the “tubulin polymerization end-point dOD” value turned out to be 30.8%.

As for `CCc1ccccc1NC(=O)CSc1nc2cc3c(cc2cc1CC)OCO3`, the “tubulin polymerization end-point dOD” value was -65%.

For the compound `Cc1ccc(/C=N\NC(=O)c2cccc(Cl)c2)cc1`, the “tubulin polymerization end-point dOD” value was found to be 3.13%.

For the compound `COc1ccc2cc(CN(Cc3cccs3)C(=O)Nc3ccccc3OC)c(=O)[nH]c2c1`, the “tubulin polymerization end-point dOD” value is 17.1%.

Turning to `COc1cc2c(cc1OC)C(c1cccs1)[NH+](CC(O)c1ccccc1)CC2` (stereo not given), the “tubulin polymerization end-point dOD” value was -40.4%.

Take `COc1ccc(-n2nnnc2SCc2cc3c(cc2Br)OCO3)cc1`: the “tubulin polymerization end-point dOD” value is -14.8%.

For the compound `CCc1cc2cc(OC)ccc2nc1SCC(=O)Nc1ccccc1Cl`, the “tubulin polymerization end-point dOD” value is -96.6%.

Take `Cc1ccc(/C=N\NC(=O)COc2ccccc2Br)c(C)c1`: the “tubulin polymerization end-point dOD” value is -56.5%.

For `Cc1cc2cc3c(cc2nc1SCC(=O)NC(C)(C)C)CCC3`, the “tubulin polymerization end-point dOD” value turned out to be 63.4%.

`CC(=O)c1c(C)[nH]c(C(=O)Nc2ccc(N3CCCC3)cc2)c1C`: the “tubulin polymerization end-point dOD” value came to 27.6%.

For the compound `O=c1[nH]c(CSc2nnc(C3CC3)n2C2CC2)nc2sc(-c3ccccc3)cc12`, the “tubulin polymerization end-point dOD” value was 31.8%.

On to `Cc1ccc(NC(=O)CSc2nc3cc4c(cc3cc2C#N)OCCO4)c(C)c1`, for which the “tubulin polymerization end-point dOD” value is -24.1%.

Take `COc1ccccc1NC(=O)CSc1nnc(-c2cc(OC)c(OC)c(OC)c2)n1C`: the “tubulin polymerization end-point dOD” value is -33.1%.

Consider `CCS(=O)(=O)N1CCc2cc(C3=NN=C(NCc4ccc5c(c4)OCO5)SC3)ccc21`, for which the “tubulin polymerization end-point dOD” value turned out to be 227%.

Take `Cc1cc2ccccc2n2c(=O)n(CC(C)NC(=O)c3cnn(C)c3C)nc12` (stereo not given): the “tubulin polymerization end-point dOD” value is -1.81%.

On to `CCOc1ccc2nc(SCC(=O)Nc3ccccc3CC)c(C#N)cc2c1`, for which the “tubulin polymerization end-point dOD” value was -22.2%.

As to `COc1cccc2sc(NC(=O)C3CN(C(C)=O)c4ccccc4O3)nc12` (stereo not given), the “tubulin polymerization end-point dOD” value is -38.1%.

`Cc1cnc(C(=O)Nc2ncc(Cc3ccc(C)c(Cl)c3)s2)cn1`: the “tubulin polymerization end-point dOD” value is -19.2%.

For `Cc1ccc(C)c(NC(=O)CSc2nc3cc4c(cc3cc2C#N)OCO4)c1`, the “tubulin polymerization end-point dOD” value amounted to 52.6%.

On to `COc1ccc(C2=NOC(=O)/C2=N/Nc2ccc(Cl)cc2)cc1`, for which the “tubulin polymerization end-point dOD” value turned out to be 19%.

In the case of `COc1ccc(C2(C(=O)NC(C)c3nc(-c4ccncc4)n[nH]3)CC2)cc1` (stereo not given), the “tubulin polymerization end-point dOD” value is -41.3%.

Take `CC(C)n1ncc2cc(C(=O)Nc3cccc4c3CCCC4)cnc21`: the “tubulin polymerization end-point dOD” value is -23.5%.

On to `Clc1ccc2sc(/C=C/c3cccnc3)nc2c1`, for which the “tubulin polymerization end-point dOD” value is 47.1%.

For `CC1Oc2nc3ccccc3cc2CN(Cc2ccc(F)cc2)C1=O` (stereo not given), the “tubulin polymerization end-point dOD” value was found to be 3.19%.

On to `O=C(N/N=C/c1cccs1)c1n[nH]c2c1CCC2`, for which the “tubulin polymerization end-point dOD” value was 12.9%.

As for `Cc1csc(NC(=O)CSc2nnc(-c3cccnc3)n2-c2ccccc2C)n1`, the “tubulin polymerization end-point dOD” value is -45.1%.

`COc1ccc2nc(SCC(=O)Nc3ccccc3Br)c(C#N)cc2c1`: the “tubulin polymerization end-point dOD” value came out at 14.8%.

Turning to `O=C1CCCN1c1ccc(S(=O)(=O)Oc2ccc(Cl)cc2)cc1`, the “tubulin polymerization end-point dOD” value is -18.4%.

On to `Cc1cc(N2CCN(C(=O)c3c[nH]nc3-c3ccccc3)CC2)nc(C(C)C)n1`, for which the “tubulin polymerization end-point dOD” value is -15.2%.

As for `COc1ccccc1NC(=O)CSc1nnc(-c2cccnc2)n1-c1ccccc1C`, the “tubulin polymerization end-point dOD” value was -57.2%.

With `CCS(=O)(=O)N1CCc2cc(C(=O)Cn3cnc4sc(C)c(-c5ccccc5)c4c3=O)ccc21`, the “tubulin polymerization end-point dOD” value came to 38.3%.

Regarding `Cc1ccc2nc(-c3ccc(I)cc3)cn2c1`, the “tubulin polymerization end-point dOD” value was found to be 101%.

As for `O=C(Nc1ncc(Cc2ccccc2Br)s1)c1cnccn1`, the “tubulin polymerization end-point dOD” value is 6.47%.

On to `Cc1cc2cc3c(cc2nc1SCC(=O)Nc1ccccc1Br)OCO3`, for which the “tubulin polymerization end-point dOD” value is -1.3%.

On to `COc1ccccc1Nc1nc(-c2ccc(S(C)(=O)=O)cc2)cs1`, for which the “tubulin polymerization end-point dOD” value is 104%.

Consider `COc1ccc2cc(CN(Cc3ccco3)C(=O)c3cccs3)c(=O)[nH]c2c1`, for which the “tubulin polymerization end-point dOD” value came to 91.2%.

On to `Cc1ccc2cc(C#N)c(SCC(=O)c3ccccc3)nc2c1`, for which the “tubulin polymerization end-point dOD” value is -46.9%.

Take `Cc1ccc2cc(C#N)c(SCC(=O)c3ccc(F)cc3)nc2c1C`: the “tubulin polymerization end-point dOD” value worked out at 20%.

In the case of `O=c1[nH]c(/C=C/c2ccccc2)nc2sc3c(c12)CCCC3`, the “tubulin polymerization end-point dOD” value is -32.9%.
